Source: PubChem BioAssay (National Center for Advancing Translational Sciences (NCATS))
Shown is part of a subset that was picked to be rich in hits.
AmpC inh detg: inhibitors of E. coli AmpC beta-lactamase with detergent; P00811; AmpC hydrolysis of nitrocefin, absorbance 480 nm, 0.01% Triton; Potency, µM (series often up to 114 µM), usual class: inhibitors; 0.041% of 370,000 active; further: nearly all actives have a fitted effect of over 25% in size
Target sequence (P00811 whole entry, looked up): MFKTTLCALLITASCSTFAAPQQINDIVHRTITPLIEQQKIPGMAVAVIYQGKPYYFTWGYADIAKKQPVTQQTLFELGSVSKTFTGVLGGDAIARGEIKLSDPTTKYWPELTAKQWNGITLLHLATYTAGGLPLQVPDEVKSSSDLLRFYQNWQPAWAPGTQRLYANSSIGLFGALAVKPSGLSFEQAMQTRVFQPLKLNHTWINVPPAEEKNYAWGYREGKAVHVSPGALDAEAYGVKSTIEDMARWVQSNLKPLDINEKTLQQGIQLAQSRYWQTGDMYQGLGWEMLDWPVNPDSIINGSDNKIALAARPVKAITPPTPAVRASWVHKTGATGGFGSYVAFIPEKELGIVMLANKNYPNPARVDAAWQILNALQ
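20 mM phosphate pH 7.0 + 0.01% (detergent screen) or 0.0001% Triton X-100; 5.3 nM AmpC reagent; cpd preinc 15 min RT; nitrocefin (800 uM stock) to start; A480 q20 s × 4 min; Activity was normalised to no-enzyme and no-compound control wells.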
Cycloheximide cs: affects cycloheximide protein synthesis inhibition readout, counter-screen. max response, %. 12% of 300,000 active. cell reporter, cycloheximide protein synthesis inhibition counterscreen; in the data active means max response mostly above about 13%, no sharp cut-off; inactive means mostly below about 14%; further: read at 38.3 µM for the half of the compounds with a filed dose
NS1 function inh: blocks influenza NS1 protein function | 0.4% of 270,000 active | Potency, µM (series often up to 46.1 µM); calls by dose curve; further: actives are rising curves; nearly all actives have a fitted effect of over 50% in size
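S. cerevisiae expressing influenza A NS1, grown in glucose, washed, then diluted 1:100 into pH 6.0 -URA galactose medium with 23 nl compound. Growth recovery read as OD600; NS1-free strain serves as control.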
AmpC inh no detg: inhibitors of E. coli AmpC beta-lactamase without detergent; P00811; AmpC nitrocefin hydrolysis, absorbance 480 nm, 0.0001% Triton; Potency, µM (titrated, usually from 57.1 µM), most hits filed as inhibitors; 0.52% of 330,000 active; AID 485341; further: nearly all actives have a fitted effect of over 20% in size
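AmpC (5.3 nM in the dispensed reagent) in 20 mM phosphate pH 7.0 with 0.01% (detergent screen) or 0.0001% Triton X-100 was preincubated with compounds for 15 min at room temperature. Nitrocefin was then added from an 800 uM solution, and hydrolysis was followed at 480 nm.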
Shiga toxin inh: inhibitors of Shiga toxin in Vero cells; Vero cells, Shiga toxin protein synthesis inhibition reporter; inhibition, % at 38.7 µM; 9.2% of 290,000 active; AID 2315; in the data active means inhibition mostly above about 28%, no sharp cut-off; inactive means mostly below about 43%
Of the large screens only hits and unclear results are named; the others gave an inactive call. Unless noted, the call rests on the fitted dose curve; in most records, active means well fitted curve in the direction sought with a large enough effect; inconclusive means small, poorly fitted or top-dose-only effect, or another doubt; inactive means no such curve, though single readings can be large; an effect the other way counts as inactive or inconclusive.

CCCCOc1ccc2ccccc2c1C=O	Cycloheximide cs 31.6
O=C(NCCc1csc(-c2ccc(F)cc2)n1)c1cccs1	none (no result: Cycloheximide cs, NS1 function inh, AmpC inh no detg, Shiga toxin inh)
O=C1OC(Cc2ccccn2)C(O)=C1C1=NCCCN1 (stereo not drawn)	Cycloheximide cs 27.6, Shiga toxin inh 80.8
CCOc1ccc(OCC)c(NC(=O)C(NS(=O)(=O)c2ccc(Br)s2)c2ccccc2)c1 (stereo not drawn)	none (no result: Cycloheximide cs, NS1 function inh, AmpC inh no detg, Shiga toxin inh)
O=S(=O)(c1ccc(Cl)cc1)c1cnc2ccccc2n1	none (no result: NS1 function inh)
Cc1ccc(Cc2nc3ccccc3nc2SCC(=O)N2CCc3ccccc32)cc1	none (no result: Cycloheximide cs, NS1 function inh, AmpC inh no detg, Shiga toxin inh)
O=C(NCCCc1ccccc1)c1cncc(Br)c1	Cycloheximide cs 20
Cc1c(N=C/C=C/c2ccccc2)c(=O)n(-c2ccccc2)n1C	none
COc1ccc(C(=O)NC2(C(F)(F)F)C(=O)N(Cc3ccco3)C3=C2C(=O)CC(C)(C)C3)cc1OC (stereo not drawn)	none
C/C(=N\Nc1ccccc1[N+](=O)[O-])c1ccc(N2CCOCC2)cc1	Cycloheximide cs 21, Shiga toxin inh 86
COc1cccc(NC(=O)CSc2nccn2C2CCCC2)c1	none (no result: Cycloheximide cs, NS1 function inh, AmpC inh no detg, Shiga toxin inh)
Cc1ccc2c(c1)COc1c3ccc(C(=O)N4CCCCC4)cc3nn1-2	Cycloheximide cs 34
CS(=O)(=O)N1N=C(c2ccco2)CC1c1ccc(Br)cc1 (stereo not drawn)	Cycloheximide cs 21
CCN(CC)C(=O)Cn1c(=O)n(CC2CCC(C(=O)NC)CC2)c(=O)c2sccc21 (stereo not drawn)	none (no result: Cycloheximide cs, NS1 function inh, AmpC inh no detg, Shiga toxin inh)
COc1ccc(N2C(=S)NC3N2C(=S)NC3(C)c2ccccc2)cc1 (stereo not drawn)	Cycloheximide cs 37, Shiga toxin inh 56 (no result: NS1 function inh)
CC(C)(C)c1ccc(C(=O)NCc2ccccc2)cc1	Cycloheximide cs 25.6, Shiga toxin inh 52.8
CCOc1ccc(CC(=O)NC2CC(=O)N(c3ccc(C)c(C)c3)C2)cc1 (stereo not drawn)	none (no result: Cycloheximide cs, NS1 function inh, AmpC inh no detg, Shiga toxin inh)
CC(=O)c1ccc(NC(=O)CNCC(c2ccccc2)N(C)C)cc1 (stereo not drawn)	none (no result: NS1 function inh)
O=Cc1cn(CCOc2ccccc2F)c2ccccc12	Cycloheximide cs 25, Shiga toxin inh 49
N/C(=N\OC(=O)CC1CCCCC1)c1ccc(Cl)cc1	Cycloheximide cs 29.7, Shiga toxin inh 73.3
COc1ccc(N(CC(=O)NCc2ccccc2)S(C)(=O)=O)cc1	Cycloheximide cs 31.3, Shiga toxin inh 51.6
COc1ccc2nc(/N=C/c3cccc(OC)c3O)sc2c1	Cycloheximide cs 26
Cn1nnc2cc(C(=O)N3CCC(c4ccccc4)C3)ccc21 (stereo not drawn)	Cycloheximide cs 10, Shiga toxin inh 27
CCCC(=O)Nc1ccc(Br)cn1	AmpC inh detg inconclusive
COC(=O)CCCNC(=O)c1ccc2oc(CCCc3ccccc3)nc2c1	AmpC inh detg inconclusive, Cycloheximide cs 24, Shiga toxin inh 21
Cc1nn2c(N)c(C#N)cnc2c1-c1ccccc1	none
O=C(N/N=C/c1ccccc1F)NC12CC3CC(CC(C3)C1)C2	Cycloheximide cs 33, Shiga toxin inh 54
O=C(Nc1ccccc1)N1CCCC(c2nc(-c3cccs3)no2)C1 (stereo not drawn)	Cycloheximide cs 19, Shiga toxin inh 80
c1ccc2oc(-c3ccn[nH]3)cc2c1	AmpC inh detg inconclusive, Cycloheximide cs 39, Shiga toxin inh 90
CN1c2ccccc2-c2nc3ccccc3n2C1c1ccncc1 (stereo not drawn)	none
CC1CCCN(C(=O)c2ccc(-c3ccccc3Cl)o2)C1 (stereo not drawn)	none (no result: Cycloheximide cs, NS1 function inh, Shiga toxin inh)
C(=C\c1ccco1)/c1nc2ccccc2[nH]1	Cycloheximide cs 50, Shiga toxin inh 70
O=C(O)CSc1ncnc2scc(-c3ccc(Br)cc3)c12	none
CCOC(=O)c1cc(S(=O)(=O)Nc2cc(OC)ccc2OC)[nH]n1	none (no result: Cycloheximide cs, NS1 function inh, AmpC inh no detg, Shiga toxin inh)
Clc1ccc(OCCCCCN2CCCC2)c(Br)c1	none
COc1cccc(C2CC(c3cccs3)=NN2S(C)(=O)=O)c1OC (stereo not drawn)	none
COCC(C)n1c(C)cc(C(=O)COC(=O)c2cc(=O)[nH]c3ccccc23)c1C (stereo not drawn)	none (no result: AmpC inh detg, Cycloheximide cs, NS1 function inh, Shiga toxin inh)
Cc1cccc(C(=O)N2N=C(c3ccc(NS(C)(=O)=O)cc3)CC2c2cccs2)c1 (stereo not drawn)	none
CC(=O)Oc1ccc2occ(C(=O)c3cccs3)c2c1	Cycloheximide cs 36.8, Shiga toxin inh 66.8
O=C1OC(Cc2ccccn2)C(O)=C1C1=NCCCCN1 (stereo not drawn)	Cycloheximide cs 39.4, Shiga toxin inh 115.8
COc1cc(/C=N/Nc2ccccc2[N+](=O)[O-])cc(OC)c1O	Cycloheximide cs 26.2, Shiga toxin inh 87.9 (no result: NS1 function inh)
Cc1cccc(CNc2ncnc3ccc(-c4cccc(Cl)c4)cc23)c1	AmpC inh no detg inconclusive (no result: Cycloheximide cs, NS1 function inh, Shiga toxin inh)
N/C(=N\OC(=O)c1ccc(Cl)cc1)c1ccn[nH]1	Cycloheximide cs 39, Shiga toxin inh 49
COc1ccccc1N1CCN(/N=C(\C)c2ccccc2O)CC1	Cycloheximide cs 32, Shiga toxin inh 34
COc1ccc(N2CCN(CCCNC(=O)c3cnn(-c4ccc(F)cc4)c3-n3cccc3)CC2)cc1	none (no result: Cycloheximide cs, NS1 function inh, AmpC inh no detg, Shiga toxin inh)
CCC(CC)c1nc(C(N)=O)c2[nH]c(=O)n(-c3ccc(OC)c(OC)c3)c2n1	AmpC inh detg inconclusive
O=C(CSC1=NCCS1)N1CCc2ccccc21	Cycloheximide cs 41.1, Shiga toxin inh 178.3
Cc1c(C)n2c(SCC(=O)NCc3ccc4c(c3)OCO4)nnc2[nH]c1=O	none (no result: Cycloheximide cs, NS1 function inh, Shiga toxin inh)
Cc1ccc(CSc2nc3ccccc3c(=O)n2CCCC(=O)NCc2ccco2)cc1	none
CCSc1nnc(NC(=O)CC)s1	none
CC(NC(=O)c1ccco1)C(=O)OC(C)C(=O)NCc1ccccc1 (stereo not drawn)	none (no result: NS1 function inh)
Cc1c(C(=O)N2CCC(c3nc4ccccc4s3)CC2)oc2ccc(Cl)cc12	none (no result: Cycloheximide cs, NS1 function inh, AmpC inh no detg, Shiga toxin inh)
c1ccc(-c2noc(CC3CCCCC3)n2)cc1	Cycloheximide cs 31, Shiga toxin inh 48
O=c1[nH]c2ccccc2nc1/C=C/c1ccc(Cl)cc1	Cycloheximide cs 37, Shiga toxin inh 69 (no result: NS1 function inh)
COCCn1c(NCc2ccco2)nc2c1c(=O)[nH]c(=O)n2C	none
Cc1ccc(C(c2nnnn2C2CCCC2)N2CCc3ccccc32)cc1 (stereo not drawn)	Cycloheximide cs 22
c1csc(-c2nc3ccccc3[nH]2)c1	AmpC inh detg inconclusive, Cycloheximide cs 36, Shiga toxin inh 65
Cc1ccc2nc(C3CCCN(C(=S)Nc4cccc(C)c4C)C3)[nH]c2c1 (stereo not drawn)	AmpC inh detg inconclusive
CCCCN(C)C(=O)C1CCN(Cc2ccc(OCc3ccccc3)cc2)CC1	Shiga toxin inh active
Cc1cc(CN(C)C(=O)CCc2nnc(Cc3cccc(C(F)(F)F)c3)o2)on1	Cycloheximide cs 33, Shiga toxin inh 58
